Experimental data taken from PubChem BioAssay AID2551 (National Center for Advancing Translational Sciences (NCATS), 2010).
Values joined by “and” are separate entries in the source; they are usually repeats but may differ in a detail not shown here. Identical values can stand only once. The whole screen tested about 310,000 compounds, of which about 17,000 (5.5%) were called active. Another 11% or so got no clear call; they are omitted. Calls come from the whole dose curve; as a rule, active = well fitted inhibition curve with a large enough effect; inconclusive = small, poorly fitted or top-dose-only effect, or effect the other way; inactive = no such curve, though single readings can be large or run the other way. This excerpt belongs to a sample that is enriched for actives.

The compounds below were run against Nuclear receptor ROR-gamma (Mus musculus) (UniProt P51450) (assay: qHTS for inhibitors of ROR gamma transcriptional activity). Conditions: Drosophila S2 Gal4-RORgamma UAS-luciferase reporter, 20 h; series mostly up to 53.6 µM; activity change, negative = inhibition: at the top concentration.
Nuclear receptor ROR-gamma (Mus musculus), sequence (P51450 whole entry, looked up, the tested form may be a part): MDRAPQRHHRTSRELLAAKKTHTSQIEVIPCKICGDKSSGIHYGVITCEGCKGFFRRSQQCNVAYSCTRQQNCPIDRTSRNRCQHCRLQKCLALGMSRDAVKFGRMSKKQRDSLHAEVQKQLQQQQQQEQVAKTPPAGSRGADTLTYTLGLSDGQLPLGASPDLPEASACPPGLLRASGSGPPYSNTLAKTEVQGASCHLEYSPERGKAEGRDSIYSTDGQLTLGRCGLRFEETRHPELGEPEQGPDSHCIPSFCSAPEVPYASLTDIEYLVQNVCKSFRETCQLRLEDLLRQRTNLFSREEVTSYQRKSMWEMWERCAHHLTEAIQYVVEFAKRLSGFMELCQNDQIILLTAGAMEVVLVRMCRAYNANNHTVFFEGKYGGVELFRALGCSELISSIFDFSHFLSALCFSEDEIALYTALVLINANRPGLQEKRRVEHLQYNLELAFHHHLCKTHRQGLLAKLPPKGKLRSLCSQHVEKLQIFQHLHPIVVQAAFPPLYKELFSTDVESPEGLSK
Source text: NIH Molecular Libraries Probe Production Network [MLPCN] NIH Chemical Genomics Center [NCGC] MLPCN Grant: R03 DA026211-01 Assay Provider: Dan Littman, New York University Assay Overview: The retinoic acid-related orphan receptor (ROR) gamma is a transcription factor that has a central role in the differentiation of Th17 cells, a subset of T helper cells that secrete the inflammatory cytokines IL-17, IL-17F, and IL-22. Th17 cells have been implicated in graft versus host disease, autoimmune disease and asthma. ROR gamma is induced in naive T helper cells in the presence of TGF-beta combined with IL-6, IL-21, or IL-23, and thereafter directs the expression of the Th17 lineage cytokines. To study the mechanism of action of ROR gamma, an insect cell-based assay was screened. This Drosophila Schneider cell line was stably transfected with two vectors: a gene expressing a fusion of the Gal4 DNA binding domain and ROR gamma transactivation domain under the control of the metallothionine promoter and a Photinus luciferase reporter regulated by the Gal4 binding site enhancer, UAS. […] Small molecule inhibitors of ROR gamma activity are detected by a decrease in luciferase reporter activity.
Assay Protocol Summary: For screening, 600 cells in 4 uL/well were dispensed into white solid 1536-well plates (Grenier) using a solenoid-based dispenser. Following transfer of 23 nL compound or DMSO vehicle by a pin tool, the plates were incubated 1 hr at ambient temperature, and 1 uL/well copper sulfate (700 uM final concentration) was added. The plates were centrifuged 15 s at 1000 RPM and incubated 20 hr at ambient temperature. After addition of 1.5 uL Photinus luciferase detection reagent, the plates were incubated 10 min at ambient temperature and then read by an ViewLux (Perkin Elmer) to detect luminescence. Keywords: NIH Roadmap, MLPCN, MLI, MLSMR, qHTS, NCGC, qHTS, nuclear hormone receptor, retinoic acid-related orphan receptor, ROR gamma
% is set by controls: 0 for no effect and ±100 for the full control effect; potency is the fitted concentration of half-maximal effect.
Note: nearly all actives have a fitted effect of over 60% in size.

SMILES | activity change, negative = inhibition | Potency
N#Cc1ccc(Oc2cc(C(F)(F)F)nc(-c3ccccn3)n2)cc1 | 6.67% (inactive) | 
COc1ccc(NS(=O)(=O)c2ccc(NC(=S)NC(=O)CC(C)C)cc2)cc1 | -31.3% (inactive) | 
O=C(Nc1ccn(Cc2ccccc2)n1)c1cccc(F)c1 | -19.5% (inactive) | 
CC(=O)Oc1ccc(-c2nc3c(C)cccc3c(=O)o2)cc1 | -6.86% (inactive) | 
COc1ccc(Cc2nc3ccc(C(=O)NCC4CCOCC4)cc3o2)cc1OC | 42.4% (inactive) | 
Cc1ccc2[nH]c(=O)c(CC(=O)O)c(-c3ccccc3)c2c1 | -2.08% (inactive) | 
O=[N+]([O-])c1ccccc1S(=O)(=O)Nc1cccc2cccnc12 |  | 501 nM (active) and 708 nM (active)
COc1cccc(S(=O)(=O)NCc2ccc(C(=O)NCc3ccccn3)cc2)c1 | -42.1% (inactive) | 
CCOC(=O)c1ccc(NC(=O)c2cccnc2)cc1 | 20.6% (inactive) | 
CCOc1ccc(N/C(N)=N/c2nc(C)c(C)c(=O)[nH]2)cc1 | 0.457% (inactive) | 
Brc1ccc(OCCn2ccnc2)cc1 | -28% (inactive) | 
CCc1ccc(NC(=O)Cn2nc(C)c([N+](=O)[O-])c2C)cc1 | 22.5% (inactive) | 
Cn1c(=O)c(-c2ccccc2)nc2cnc(N3CCNCC3)nc21 | -20.6% (inactive) | 
COc1ccc(-c2cc(=O)c3c(O)cc(O[C@@H]4O[C@H](CO[C@@H]5O[C@@H](C)[C@H](O)[C@@H](O)[C@H]5O)[C@@H](O)[C@H](O)[C@H]4O)cc3o2)cc1O | 1.9% (inactive) | 
CC1CCN(C(=O)Cn2nnnc2CN2CCOCC2)CC1 | -26.6% (inactive) | 
COCCCNC(=O)Cn1cc(/C=C(\C#N)C(=O)N2CCN(c3ccccc3)CC2)c2ccccc21 | -6.89% (inactive) | 
O=C(Cn1nnc(-c2ccccc2)n1)N/N=C/c1ccc(-c2ccc(Cl)cc2)o1 |  | 7.08 µM (active)
Cc1cccc(C(=O)Nc2ccc(CC(=O)O)cc2)c1 |  | 7.94 µM (active)
CC1(C)C2CCC1(C)C(OC(=O)CCn1ccnc1)C2 (stereo not drawn) |  | 11.2 µM (active)
Cc1ccc(/C=N\n2c(-c3ccccc3)n[nH]c2=S)s1 |  | 3.98 µM (active)
CCOC(=O)C1(Cc2ccccc2C)CCCN(C(=O)CCc2c(C)noc2C)C1 (stereo not drawn) | -5.53% (inactive) | 
CCc1cc(=O)oc2c(C)c(OCC(=O)NCCN3CCOCC3)ccc12 | -18% (inactive) | 
CC1=NN(C(=O)Cc2ccc(C)cc2)C(O)(c2cccnc2)C1 (stereo not drawn) |  | 8.91 µM (active)

SMILES | activity change, negative = inhibition | Potency
O=C(CCCN1C(=O)/C(=C\c2ccccc2)SC1=S)Nc1ccccc1O | -38.6% (inactive) | 
CC(=O)Oc1ccc(N(C(C)=O)S(=O)(=O)c2ccc3ccccc3c2)cc1Br | 40.7% (inactive) | 
CCC(=O)Nc1ccc(C(=O)Nc2cc(C)on2)cc1 | -13.3% (inactive) | 
CCC1=Nc2cc(C(=O)NCCN3CCCC3)ccc2Sc2ccc(C)cc21 | 2.84% (inactive) | 
Cc1nc2ccccc2cc1O | 10% (inactive) | 
Cc1ccc(CS(=O)Cc2ccc(C(=O)N3CCOCC3)o2)cc1 (stereo not drawn) | 8.91% (inactive) | 
Cc1cc(C)c(OCC(=O)N(Cc2cccs2)C2CCS(=O)(=O)C2)c(C)c1 (stereo not drawn) | 4.49% (inactive) | 
Cc1nc2ccc(S(=O)(=O)N(C)CC(=O)NC(C)c3ccccc3)cc2s1 (stereo not drawn) | 6.35% (inactive) | 
COc1ccc(Cn2c(O)c(/C=C3/C=CC=N3)c(=O)[nH]c2=O)cc1 | -1.9% (inactive) | 
COc1cc(/C=C(\C#N)c2nc3c(s2)CC(C)CC3)ccc1O (stereo not drawn) |  | 1.41 µM (active)
Cc1cccc(C)c1NC1=NC(=S)N(c2ccc(N(C)C)cc2)C1(C)C |  | 14.1 µM (active)
O=C(/C=C/c1ccco1)Nc1cccc(-c2nc3ccccc3[nH]2)c1 | 23.4% (inactive) | 
O=S(=O)(Cc1nnnn1-c1ccc(Br)cc1)c1ccc(F)cc1 | 34.9% (inactive) | 
CCNC(=O)N1CCCC(C(=O)c2ccc(-c3ccccc3)cc2)C1 (stereo not drawn) | 41.7% (inactive) | 
COCCNC(=S)N/N=C/c1c(C)[nH]c2ccccc12 |  | 11.2 µM (active)
Cc1c(S(=O)(=O)N2CC(C)CC(C)C2)c(=O)n(C)c(=O)n1C (stereo not drawn) | -30.5% (inactive) | 
CN(C)c1ccc(/C=C2\NC(=S)N(Cc3ccccc3)C2=O)cc1 |  | 5.01 µM (active)
CN(c1ccccc1)S(=O)(=O)c1cccc(NC(=O)Cc2c(F)cccc2Cl)c1 | 1.9% (inactive) | 
O=C(NCC(=O)N1CCN(c2ccccc2O)CC1)c1ccc2ccccc2c1 | 6.01% (inactive) | 
O=C(CCCCCn1c(=S)[nH]c2ccsc2c1=O)NC1CCCCC1 |  | 11.2 µM (active)
CCc1c(C)nc(SCC(=O)NC2CCCC2)[nH]c1=O | -5.4% (inactive) | 
CN(CCc1ccccn1)C1CCCN(S(=O)(=O)c2ccccc2Cl)C1 (stereo not drawn) | 0% (inactive) | 
O=S1(=O)N=C(N(CCO)/N=C/c2ccccc2F)c2ccccc21 | -1.86% (inactive) | 

SMILES | activity change, negative = inhibition | Potency
O=C(NCCOCc1ccc(Cl)cc1)c1ncn[nH]1 | -4.46% (inactive) | 
CC(C)c1c(C(=O)N/N=C/c2ccccc2C(=O)O)nnn1-c1nonc1N | 0.169% (inactive) | 
COc1cc(C(=O)OCC(=O)NC(C)CCc2ccccc2)cc(OC)c1OC (stereo not drawn) | 5.34% (inactive) | 
N#Cc1ccc(S(=O)(=O)NCC(=O)OCC(=O)NCCc2ccccc2)cc1 | -1.08% (inactive) | 
COCCOC(=O)C1=C(C)NC(=O)NC1c1cc2c(cc1Br)OCO2 (stereo not drawn) | -4.24% (inactive) | 
CN1CCC(OC(=O)COc2ccc(Cl)cc2Cl)CC1 | -3.03% (inactive) | 
COc1cc(C(C(=O)NC2CCCC2)N(Cc2ccccc2)C(=O)c2snc(C(N)=O)c2N)ccc1O (stereo not drawn) | -5.04% (inactive) | 
COC(=O)Cn1c2ccc(C)cc2c2nc(C)sc21 | 3.75% (inactive) | 
COC(=O)N(NC(=O)C(O)(C(C)C)C(C)C)c1ccccc1 | 14.2% (inactive) | 
COc1c(Cl)cc(C(=O)Nc2ccc(Cl)cn2)cc1Cl | -2.59% (inactive) | 
CCCc1[nH]nc2c1C(c1ccc(OC(=O)c3ccco3)cc1)C(C#N)=C(N)O2 (stereo not drawn) | -14.4% (inactive) | 
O=C(CNC(=O)Cc1ccccc1)N=Nc1c(O)[nH]c2ccc(Br)cc12 | -24.9% (inactive) | 
CCC(=O)c1ccc(OCC(=O)Nc2ccc3nc(C)sc3c2)cc1 | 15% (inactive) | 
O=C(OCc1ccc([N+](=O)[O-])cc1)C1CC(=O)N(Cc2ccccc2Cl)C1 (stereo not drawn) | 4.03% (inactive) | 
COC(=O)c1c(NC(=O)C(=O)N2CCCCC2)sc2c1CC(C)(C)OC2 | -35.1% (inactive) | 
CCN(CC(=O)Nc1cccc(S(N)(=O)=O)c1)Cc1nc2ccccc2c(=O)[nH]1 |  | 2.82 µM (active)
CC(=O)c1ccc(Oc2cc(C)nc(-n3nc(C)cc3C)n2)cc1 |  | 14.1 µM (active)
O=C(c1cnn(-c2ccc(Cl)cc2)c1)c1ccccc1O | -38.1% (inactive) | 
Cc1ccnc(NC(=O)CCCOc2ccccc2)c1 | 3.66% (inactive) | 
O=C1CN(C(=O)c2ccccc2F)C(c2ccc(F)cc2)c2cc(F)ccc2N1 (stereo not drawn) | 24.6% (inactive) | 
CCOC(OCC)c1ccc(/C=C\c2nccc(N)n2)cc1 | -4.15% (inactive) | 
COc1ccc(C(=O)C[n+]2ccc(C)cc2)cc1 | 0.679% (inactive) | 
